The campaign covered roughly 200,000 compounds. About 18,000 (9%) were called active. Rule as the data show it: active = inhibition above about 50%; inactive = the rest. Shown is part of a subset that was picked to be rich in actives.
Assay: Leishmania major promastigote growth inhibition, primary screen (AID 1063);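 also: promastigotes grown with compound for 44 hours at 28 °C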
Conditions: Leishmania major promastigotes, resazurin fluorescence viability; at 10 µM; hits give high values

Compound | inhibition
CC(=O)NCCc1nc2cc(NC(=O)c3ccccc3)ccc2n1C | -4.08% (inactive)
COc1cccc(-c2cc(C(=O)N/N=C/c3ccc(OC)c(COC(C)=O)c3)c3ccccc3n2)c1 | 10.4% (inactive)
COc1ccccc1CSc1ncc(-c2ccc([N+](=O)[O-])cc2)[nH]1 | 76.4% (active)
Cc1ccc(NC(=O)CCN2CCc3ccccc3C2)cc1 | 5.9% (inactive)
O=C(CN1CCCC1)N1CCN(c2ccccc2)CC1 | -4.42% (inactive)
CCOc1ccc2nc(C(=O)N3CCCC(C)C3)sc2c1 (stereo not drawn) | 41.6% (inactive)
O=C(COC(=O)c1ccccc1C(=O)N1CCN(c2ccccc2)CC1)NCc1ccccc1 | -2.49% (inactive)
O=C(Nc1ccc(F)cc1)C1CCN(C(=O)c2ccc([N+](=O)[O-])cc2)CC1 | 5.08% (inactive)
O=C(CSc1cccc2cccnc12)N/N=C/c1cccnc1 | 101% (active)
O=C(c1cccc(S(=O)(=O)Nc2ccccc2Cl)c1)N1CCN(C(=O)c2ccco2)CC1 | -0.85% (inactive)
Cc1cc(=O)oc2c1c(C)nn2-c1ccc(Cl)cc1 | -5.67% (inactive)
CCCCN1C(=S)NC[C@@H]1C(C)CC (stereo partly drawn) | -1.31% (inactive)
COC(=O)c1ccc(CSc2nc3ccccc3c(=O)n2-c2cccc(OC)c2)o1 | 46.8% (inactive)
Cc1cccc(C)c1NC(=O)C1CCCN1C(=O)OC(C)(C)C (stereo not drawn) | -5.04% (inactive)
O=C(Nc1ccc2c(c1)OCCO2)c1ccc(Cl)c(S(=O)(=O)N2CCCCC2)c1 | -0.95% (inactive)
N#CC1=C(N)OC2=C(C(=O)CCC2)C1C1CC=CCC1 (stereo not drawn) | 4.1% (inactive)
CCOC(=O)c1ccc(NC(=S)N2CCCC2)cc1 | 1.46% (inactive)
NC(=O)COC(=O)c1sc2cc(F)ccc2c1Cl | -4.95% (inactive)
COC(=O)C(NS(=O)(=O)c1ccc(F)cc1)c1ccccc1 (stereo not drawn) | -1.84% (inactive)
O=S1(=O)CCC(NC(=S)SCc2ccccc2Br)C1 (stereo not drawn) | 89.6% (active)
COc1ccc(OCc2cn3c(C)cc(C)nc3n2)cc1 | -3.26% (inactive)

Compound | inhibition
CN1CCN(CCCCOc2ccccc2-c2ccccc2)CC1 | 44.5% (inactive)
COc1ccc(N(C(=O)c2cccnc2)S(=O)(=O)c2ccc3c(c2)n(C)c(=O)n3C)cc1 | 0.4% (inactive)
O=C(CSc1nc2ccc(Nc3nc(N4CCOCC4)nc(N4CCOCC4)n3)cc2s1)NCc1ccco1 | 66% (active)
O=C(N1CCCC1)C12CC3CC(C1)CC(C(=O)N1CCCC1)(C3)C2 | -2.33% (inactive)
Cc1cccc(NC(=S)Nc2ccc(Cl)c(Cl)c2)c1 | 33.5% (inactive)
COc1ccc(/C=N/NC(=O)Nc2ccc3nsnc3c2)c(OC)c1 | -1.6% (inactive)
N#Cc1c(N)nc2c(c1N)CC(C(F)(F)F)O2 (stereo not drawn) | 1.43% (inactive)
COc1ccc(OC)c(NC(=O)CN2CCN(C(=O)c3ccco3)CC2)c1 | -1.17% (inactive)
CC1CCCC(C)N1CCCNC(=O)c1cc2c(=O)n(C)c3ccccc3c2n1C (stereo not drawn) | 8.51% (inactive)
Cc1c(C(=O)N2CCOCC2)[nH]c2ccc(OCc3ccccc3)cc12 | 88.8% (active)
CN1CCN(C(=O)C2=C[C@H](c3ccc4c(c3)OCO4)C[C@H](OCc3ccc(CO)cc3)O2)CC1 | 5.67% (inactive)
CCc1ccc(NC(=O)Cn2nc(C)c([N+](=O)[O-])c2C)cc1 | 6.59% (inactive)
COc1ccc(NC(C)=O)cc1NC(=O)CN1CCN(C2c3ccccc3-c3ccccc32)CC1 | 84% (active)
CCSC1=NCCN1C(=O)c1ccc(S(=O)(=O)N(CC)CC)cc1 | 2.69% (inactive)
CCOc1cc(/C=C2/C(=N)N3OC(C)=CC3=NC2=O)ccc1OC | 2.63% (inactive)
O=C1N/C(=C/c2cccs2)C(=O)N1Cc1ccc(F)cc1 | -5.2% (inactive)
CCOC(=O)c1cccc(NC(=O)CN(c2ccc(C)cc2)S(=O)(=O)c2c(C)noc2C)c1 | 22.7% (inactive)
Cc1ccc2nc(-c3ccncc3)cc(C(=O)Nc3ccc4c(c3)OCCO4)c2c1 | 5.91% (inactive)
O=C(NC(=S)Nc1ccc(S(=O)(=O)Nc2ncccn2)cc1)c1cccc(Br)c1 | -8.62% (inactive)
O=C(c1c(Cl)nc2sccn12)N1CCCc2ccccc21 | -2.07% (inactive)
CCN(CC)S(=O)(=O)c1cc([N+](=O)[O-])ccc1N=Nc1c(O)n(C)c2ccccc12 | 65.5% (active)

Compound | inhibition
N/C(=N\OC(=O)CCc1ccccc1)c1cccnc1 | -5.44% (inactive)
O=C(O)c1ccc(N/N=C/c2ccc3ncccc3c2)cc1 | -9.46% (inactive)
COc1ccc(N(CC(=O)NC2CCCC2)C(=O)CS(=O)CC(=O)Nc2ccc3c(c2)OCO3)cc1 (stereo not drawn) | -10.1% (inactive)
CN(C)S(=O)(=O)c1ccc(NC(=O)N2CCOCC2)cc1 | -2.72% (inactive)
COc1ccc(CN2CN(C3CCCC3)CSC2=S)cc1 | 5.66% (inactive)
CC(=O)c1c(C)[nH]c(C(=O)Nc2cc(S(=O)(=O)N(C)C)ccc2C)c1C | -6.9% (inactive)
O=C(N/N=C/c1cc2c(cc1Br)OCO2)C1COc2ccccc2O1 (stereo not drawn) | 38% (inactive)
CC(C)NC(=O)c1ccc(Cl)cc1Cl | -4.71% (inactive)
CCN(CC)CCN(C(=O)c1cccc([N+](=O)[O-])c1)c1nc2ccc(OC)cc2s1 | 1.41% (inactive)
CC(=O)Oc1ccccc1C1=NN(C(C)=O)C(c2ccccc2)C1 (stereo not drawn) | -5.99% (inactive)
CCOC(=O)C1(CCOC)CCN(Cc2ccc(C(=O)OC)cc2)CC1 | 81.1% (active)
CC1CC(C)CN(C/C=C/c2ccccc2[N+](=O)[O-])C1 (stereo not drawn) | 83.9% (active)
O=C(CN1CCCCC1)N1c2ccccc2Sc2ccc(C(F)(F)F)cc21 | 92% (active)
CC1=NNC(=O)C1CCC(=O)N/N=C\c1ccc(Cl)c(Cl)c1 (stereo not drawn) | -3.71% (inactive)
O=C(Nc1ccc2nccnc2c1)c1ccco1 | -6.2% (inactive)
O=C(Nc1ccc2ccccc2c1)Nc1ccc2snnc2c1 | 100% (active)
CC(C)C(=O)Nc1ccc(C(=O)NNC(=O)c2cccs2)cc1 | 66.2% (active)
C=C1C2C[C@H](O)C(C)(C)[C@@]2(O)[C@H](O)C[C@]23C[C@@](C)(O)[C@H](CC[C@H]12)[C@H]3O (stereo partly drawn) | -5.47% (inactive)
c1csc(-c2nnc(COc3ccc4c(c3)OCO4)o2)c1 | 5.84% (inactive)
CC1(C)OC(=O)C(=CSc2ccc(C(C)(C)C)cc2)C(=O)O1 | -9.81% (inactive)
Cc1cccc(-n2cc(CN3CCN(C(=O)c4ncn[nH]4)CC3)c(-c3cccc(F)c3)n2)c1 | 89.9% (active)

Source: PubChem BioAssay AID1063 (University of Pittsburgh Molecular Library Screening Center, 2008)
